In PubChem BioAssay AID463173 (ICCB-Longwood Screening Facility, Harvard Medical School, 2010) one finds survival data, which are given here for 91 compounds.

The whole screen tested about 52,000 compounds, of which about 1,700 (3.3%) were called active. Many of the other results were omitted from the sample, so actives are more common in it than they were. Unmarked numbers belong to inactive results. Cut-off read from the data, not from the text of the source: active = survival mostly below about 52% (no sharp cut-off); inactive = mostly above about 56%.

The assay deals with Wild type. The assay can be described thus: growth inhibition of S. aureus wild type versus tarO mutant, primary screen, teichoic acid synthesis inhibitors, RN4220, OD600 (AID 463173). Conditions: S. aureus RN4220 wild type/DeltatarO growth, OD600, 18 h, stronger effect = lower value, screened at 18.75 µg/mL (by protocol).
With `Cc1ccc(C)c(NC(=O)C(CC(C)C)N2Cc3ccccc3C2=O)c1` (stereo unspecified), the survival was 159%.

As to `CCc1cccc(NC(=O)c2cc3c(s2)-c2ccccc2OC3)c1`, the survival was 86%.

On to `Cc1ccc(NC(=O)CN2C(=O)C3(SCC(=O)N3c3ccc(F)c(F)c3)c3ccccc32)c(C)c1` (stereo unspecified), for which the survival was 69%.

On to `CCOc1ccc(-n2c(SCc3nc(-c4ccccc4C)no3)nnc2-c2ccccc2)cc1`, for which the survival was 84%.

`COc1ccc(S(=O)(=O)n2nc(C)c(S(=O)(=O)N3CCCCCC3)c2C)cc1C`: the survival was 55%.

Turning to `O=C(c1ccc2c(c1)N(Cc1ccccc1)C(=O)c1ccccc1S2(=O)=O)N1CCc2ccccc21`, the survival is 87%.

On to `CC(C)(C)OC(=O)N1CCC(c2nnc(SCc3ccccc3Cl)o2)CC1`, for which the survival is -2% (active).

`CN(Cc1ccccc1)C(=O)Cn1c(=O)c2cccn2c2ccc(F)cc21`: the survival was 81%.

Consider `COc1ccc(C)cc1NC(=O)Cn1c(=O)oc2cc(S(=O)(=O)N3CCCCC3)ccc21`, for which the survival is 94%.

For the compound `CCN1CCC(N(Cc2ccc3c(c2)OCO3)C(=O)Nc2cccc(C)c2C)CC1`, the survival is 83%.

`Cc1nc2cc(C(=O)NCCC3=CCCCC3)ccc2n1-c1ccc(Br)cc1`: the survival is 75%.

Consider `Cc1oc(-c2ccccc2F)nc1CSCC(=O)N1CCN(c2ccccc2)CC1`, for which the survival is 62%.

As for `COc1nc(-c2ccccc2)ccc1-c1noc(C(C)C)n1`, the survival was 88%.

As to `COc1ccc(C2CC(=O)c3cc(-c4nc(-c5cccc([N+](=O)[O-])c5)cs4)c(=O)n(-c4cc(C)cc(C)c4)c3C2)cc1` (stereo unspecified), the survival is 80%.

For the compound `COc1ccccc1N1CCN(S(=O)(=O)c2c(C)nc3sc(C)c(C)n3c2=O)CC1`, the survival was 85%.

As for `Cc1ccc(NC2=C(CC(=O)O)C(c3ccc(F)cc3)N(c3ccc(C)cc3)C2=O)cc1` (stereo unspecified), the survival was 74%.

In the case of `CC1CCN(c2oc(-c3cccs3)nc2S(=O)(=O)c2ccc(Cl)cc2)CC1`, the survival is -8% (active).

As to `COC(=O)c1ccc(NC(=O)c2cccc3c2C(=O)N(C2CCCCC2)C3)cc1`, the survival is 88%.

For `CCOC(=O)Cn1c(=O)n(CC2CCCO2)c2nc(-c3ccc(OCC)cc3)nc(C(N)=O)c21` (stereo unspecified), the survival is -4% (active).

For `CCC1CN(S(=O)(=O)c2cc(-c3cc(C)no3)ccc2OC)c2cc(C)ccc2O1` (stereo unspecified), the survival was 120%.

Turning to `COc1ccc(C(=O)CSc2nc3cc(C(=O)NC4CCCC4)ccc3c(=O)n2CC2CCCO2)cc1` (stereo unspecified), the survival is 76%.

Turning to `CCCNC(=O)CCSc1nc(-c2ccc3c(c2)OCO3)cc(C(F)(F)F)n1`, the survival was 84%.

Turning to `COC(=O)c1ccc(NS(=O)(=O)c2ccc3[nH]c4c(c3c2)CCCCC4)cc1`, the survival is 119%.

With `CCc1ccccc1NS(=O)(=O)c1ccc2c(c1)CCN2C(=O)C1CC1`, the survival was 72%.

With `Clc1ccccc1CN1CCN(Cc2ccco2)CC1`, the survival is 101%.

In the case of `O=C1C2c3ccccc3CCN2C(=O)CN1CCc1ccccc1` (stereo unspecified), the survival was 121%.

As to `Cc1nn(C(=O)c2ccc(Br)cc2)c(C)c1S(=O)(=O)N1CCOCC1`, the survival is 71%.

Consider `COc1ccccc1CNC(=O)CCS(=O)(=O)c1ccc2c(c1)CC(C)N2C(=O)C1CC1` (stereo unspecified), for which the survival is 0% (active).

With `Cc1ccc2oc(=O)c3cc(C(=O)Nc4ccc(F)cc4F)sc3c2c1`, the survival is 80%.

In the case of `CCOC(=O)c1c(S(=O)(=O)N2CCC(C(=O)Nc3cccc(C#N)c3)CC2)c(C)n(C)c1C`, the survival was 115%.

Turning to `CCOc1ccccc1CNC(=O)c1ccc(N2Cc3ccccc3Oc3ncccc32)s1`, the survival was 84%.

Regarding `O=C(NCc1ccccc1Cl)c1ccc(CSCc2cccc(F)c2)o1`, the survival is -1% (active).

For the compound `Cc1ccc(CNC(=O)CCC(=O)N2Cc3ccccc3Oc3ncccc32)cc1`, the survival is 73%.

Turning to `COc1ccc(-c2nnc(C3CCN(C(=O)c4ccccc4F)CC3)o2)cc1`, the survival was 85%.

As for `CCc1ccccc1NC(=O)c1cc(S(=O)(=O)N2CCCC2)cn1C`, the survival was 84%.

Regarding `CC1=C(C(=O)OCC2CCCCC2)C(c2cccc(Cl)c2Cl)CC(=O)N1` (stereo unspecified), the survival is 76%.

With `N#Cc1ccccc1CN1C(=O)c2ccccc2Sc2ccc(C(=O)OCc3ccco3)cc21`, the survival was 85%.

As to `CCC(C(=O)OCc1cc(=O)n2nc(CCOC)sc2n1)c1ccccc1` (stereo unspecified), the survival was 136%.

Take `O=C(Cc1ccc(Cl)cc1)NCCc1csc2nc(-c3ccccc3F)nn12`: the survival was 69%.

On to `COC(=O)c1ccc(NC(=O)N2CCC(CN3CCc4ccccc4C3)CC2)cc1`, for which the survival is 1% (active).

Turning to `CN(Cc1ccccc1)S(=O)(=O)c1nnc(NC(=O)c2ccccc2)s1`, the survival is 35%.

Take `Nc1ccc(-c2nc3c(Cl)cccc3[nH]2)cc1`: the survival was 125%.

`O=C(CN1C(=O)C2(SCC(=O)N2c2ccc(F)c(F)c2)c2ccccc21)Nc1cccc(Cl)c1` (stereo unspecified): the survival is 68%.

As for `COc1ccccc1Cc1nc2ccccc2nc1SCC(=O)Nc1ccc2c(c1)OCO2`, the survival was 45%.

As to `CC(C)(C)OC(=O)N1CCC(c2c(C(=O)NCCN3CCOCC3)cnn2-c2cccc(F)c2)CC1`, the survival was 120%.

With `COc1ccc(CNC(=O)c2cc(=O)[nH]c3ccc(S(=O)(=O)N4CCCC4)cc23)c(OC)c1`, the survival is 60%.

Regarding `O=C1CC(c2ccccc2)Cc2[nH]c(=O)c(C(=O)Nc3cccc(Cl)c3)cc21` (stereo unspecified), the survival is 0% (active).

As to `O=S(=O)(NCc1nc2cccnc2n1Cc1ccc(F)cc1)c1ccc(Cl)s1`, the survival is -6% (active).

For the compound `CCn1c(C(=O)NCc2ccc(F)cc2)cc2oc3ccccc3c21`, the survival was 115%.

Regarding `O=C(Cn1ncn2c(cc3sccc32)c1=O)NCCc1ccccc1`, the survival is 85%.

Regarding `Cc1cccc(NC(=O)CCn2nc(C)c3c(C)n(-c4ccccc4)nc3c2=O)c1C`, the survival was 65%.

Regarding `COc1ccccc1C(=O)n1nc(-c2ccccc2)nc1NCc1ccc(Cl)cc1`, the survival is 66%.

Regarding `CCOC(=O)CC(N)c1ccc2c(c1)OCO2` (stereo unspecified), the survival is 111%.

Take `Cc1cccc(C(=O)n2nc(C)c(S(=O)(=O)N3CCOCC3)c2C)c1`: the survival was 89%.

On to `CCCn1c2ccccc2c2cnn(CC(=O)NC(C)CC)c(=O)c21` (stereo unspecified), for which the survival was 64%.

As to `CCc1ccc(NC(=O)C2CCCN(S(=O)(=O)c3ccc(F)cc3)C2)cc1` (stereo unspecified), the survival is 75%.

On to `CCN(CC)c1cc(C)c2cc(NC(=O)/C=C/c3ccccc3Cl)ccc2n1`, for which the survival is 76%.

Consider `O=C1c2[nH]nc(-c3ccc(Br)cc3)c2C(c2cccc(O)c2)N1c1ccc(Cl)cc1` (stereo unspecified), for which the survival is 1% (active).

Consider `CCc1ccc(NC(=O)N(Cc2c[nH]c3ccccc23)C2CCCCC2)cc1`, for which the survival was 93%.

Take `CCOC(=O)c1cnc2c(C(F)(F)F)cccc2c1Nc1cccc(C(=O)OC)c1`: the survival is 26%.

With `COc1ccc(OC)c2sc(N3CCN(C(=O)C(C)(C)C)CC3)nc12`, the survival is 69%.

In the case of `CCOc1ccc(NC(=O)c2cc3c(s2)-c2ccccc2OC3)cc1`, the survival was 100%.

On to `COc1ccc(OCC(=O)N2CCN(C(=O)c3cccc(OC)c3)CC2)cc1`, for which the survival was 88%.

In the case of `CCN(Cc1ccccc1)c1ncnc2c1cnn2-c1ccc(F)cc1`, the survival is 55%.

As to `Cc1ccccc1Nc1c(-c2ccc(Cl)cc2)nc2c(C)cccn12`, the survival was 73%.

Take `C=CCc1ccccc1OCCSc1nc(-c2ccc(C(C)(C)C)cc2)nc2cc(=O)[nH]n12`: the survival is 0% (active).

With `CC(NC(=O)CN1C(=O)c2cccnc2Oc2ccc(Cl)cc21)c1ccccc1` (stereo unspecified), the survival is 74%.

Regarding `Cc1ccc(NC(=O)c2sc3ccccc3c2Cl)cc1`, the survival is 76%.

Regarding `CCOC(=O)c1c(C)[nH]c(C)c1S(=O)(=O)N1CCC(C(=O)Nc2ccc(OCC)cc2)CC1`, the survival is -3% (active).

On to `Cc1ccc2oc(-c3cc(NC(=O)c4ccco4)ccc3Cl)nc2c1`, for which the survival is 1% (active).

As for `O=C(Nc1nnc(S(=O)(=O)N2CCc3ccccc32)s1)c1ccccc1`, the survival was 19%.

Take `CC1=C(C(=O)Nc2cccc(Cl)c2C)C2(CCCCCC2)OC1=O`: the survival was -2% (active).

With `COc1cccc(-n2c(=O)c3cc(OC)c(OC)cc3n(CC(=O)Nc3ccc(F)cc3)c2=O)c1`, the survival was 73%.

As for `CCOC(=O)c1c(S(=O)(=O)N2CCC(C(=O)Nc3ccc(OCC)cc3)CC2)c(C)n(C)c1C`, the survival was 125%.

Consider `Cc1cc(C)n2c(Nc3cccc(C(F)(F)F)c3)c(-c3ccsc3)nc2n1`, for which the survival was 89%.

Turning to `COc1ccc(-n2c(SCC(=O)Nc3ccc4c(c3)OCO4)nc3c([nH]c4ccccc43)c2=O)cc1`, the survival is 81%.

Turning to `CCN(CC)c1cc(NC2CCCCC2)c2c3c(onc13)-c1ccccc1C2=O`, the survival was 5% (active).

As to `COc1ccc(-c2onc(C)c2C)cc1S(=O)(=O)NCCc1ccccc1`, the survival is 57%.

Consider `CC(C(=O)N(C(C)C)C(C)C)N1CCN(C)CC1` (stereo unspecified), for which the survival was 93%.

With `Cc1ccc(CNC(=O)CSc2nc3n[nH]c(C)c3c(=N)n2-c2cccc(C)c2)cc1`, the survival was 133%.

Consider `Cc1cccc(-c2nc3ccccc3n3c(-c4ccccc4)c4c(=O)n(C)c(=O)n(C)c4c23)c1`, for which the survival is 121%.

Regarding `Cc1ccc(Cn2c(=O)n(Cc3ccco3)c(=O)c3sc4ccccc4c32)cc1`, the survival is 94%.

Take `O=C(COCc1cc(-c2ccc(F)cc2)on1)Nc1cccc(Cl)c1Cl`: the survival was 64%.

`CCCCN1CC(c2nc3ccccc3n2CCCCOc2ccccc2C)CC1=O` (stereo unspecified): the survival is 15% (active).

Take `CCCn1c2ccccc2c2cnn(CC(=O)NCCc3ccc(S(N)(=O)=O)cc3)c(=O)c21`: the survival is 134%.

Take `COc1cccc(N2CCN(c3ncnc4c3nc3n4CCCCC3)CC2)c1`: the survival is -3% (active).

For `Cc1ccc(CCNc2nc3ccccc3c3nc(-c4ccccc4)nn23)cc1`, the survival was 73%.

Take `COc1ccc(C(=O)NNc2ncnc3c2cnn3-c2ccc(C)c(Cl)c2)cc1`: the survival was 73%.

Regarding `Cc1cccc(NC(=O)c2c(NC(=O)c3ccco3)sc3c2CCC(C)C3)c1` (stereo unspecified), the survival is 73%.

Regarding `CCOc1ccc(-c2c(C)nn3c(C)c(C(=O)Nc4ccccc4C(=O)OC)cnc23)cc1OCC`, the survival was -6% (active).

For the compound `Cc1ccc2cccc(NC(=O)c3ccc(-c4cccc(Cl)c4)o3)c2n1`, the survival is 66%.
